Only some compounds are listed: those with a hit (about 1.5% of all), similar ones and a draw of the others.
a7 integrin act – integrin-mediated muscular dystrophy alleviation activation; alpha7betagal myoblasts, beta-gal FDG fluorescence, 48 h; Potency, µM (titrated, usually from 38.3 µM), for the others: top-dose activation, most hits filed as activators; 0.064% of 350,000 active; AID 624291;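 note: potency is the fitted concentration of half-maximal effect; 100% = response of the positive control SU9516; nearly all actives have a fitted effect of over 60% in size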
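Alpha7betagal+/- myoblasts (passage 13) were plated 16-24 hr, then exposed to compounds (1:260 dilution of DMSO stock) for 48 hours at 37C. After MPER lysis, β-galactosidase reporter activity was read as FDG fluorescence (ex 480/em 540) after 30 minutes.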
uPA surface inh – cell surface uPA generation inhibition. cell surface uPA generation assay, qHTS. AID 540303. Potency, µM (top dose mostly 38.3 µM), for the others: top-dose activity change, negative = inhibition, actives largely listed as inhibitors. 0.31% of 330,000 active; active = well fitted inhibition curve with a large enough effect; inconclusive = small, poorly fitted or top-dose-only effect; inactive = no such curve, though single readings can be large or run the other way; tested in mouse RAW 264.7 cells; note: potency is the fitted concentration of half-maximal effect; % is set by controls: 0 for no effect and ±100 for the full control effect; nearly all actives have a fitted effect of over 55% in size
12-LOX inh – inhibitors of human 12S-lipoxygenase ALOX12; Potency, µM (top dose mostly 108 µM), inactives show at the highest dose activity change, negative = inhibition, hits mostly inhibitors; purified 12hLO, xylenol orange hydroperoxide absorbance; P18054; 1.1% of 580,000 active; note: potency is the fitted concentration of half-maximal effect; % is set by controls: 0 for no effect and ±100 for the full control effect
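Purified human 12hLO (150 nM final) in 25 mM Hepes, 0.01% Triton X-100, pH 7.0 was preincubated 15 min at room temperature with compound. Then 40 uM arachidonic acid was added, 30 min. Hydroperoxide was read by Fe-XO absorbance ratio 573/405 nm.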
IL2 activator – activates IL-2 in a cell-based reporter assay. IL-2 activation reporter assay, cell-based qHTS; stimulated with anti-CD3/CD4/CD28 beads; in transgenic mouse T cells. activation, % (series mostly up to about 46 µM). 0.065% of 360,000 active; in the data active = activation above about 50%; inconclusive = mostly about 30% to 49%; note: 0% is about no effect
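Unstimulated transgenic mouse T cells preincubated 60 min with compound, then stimulated with anti-CD3/anti-CD4-coated beads plus anti-CD28 for 18 h at 37 degrees C. IL-2 response read as EGFP and DsRed fluorescence by plate cytometry.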
Nrf2 activator – activates Nrf2 signaling; AREc32 ARE-luciferase reporter (MCF7-derived line), luminescence, 24 h; Potency, µM (top dose mostly 46.1 µM), without a hit: top-dose activation, actives largely listed as activators; 0.31% of 410,000 active; note: potency is the fitted concentration of half-maximal effect; % of control where 0% means no effect; nearly all actives have a fitted effect of over 65% in size
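For detection, Steady-Glo was added and plates sat 30 min at RT; before that, AREc32_Fluc cells grown overnight in OPTI-MEM/5% FBS had been treated with 23 nL compound for 24 hr at 37 deg C.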
An asterisk follows results filed as active; ? = inconclusive; / = not tested or not shown; [ ] = another dose, or the depositor's remark. Unless noted, calls come from the whole dose curve; as a rule, active = well fitted curve in the direction sought with a large enough effect; inconclusive = small, poorly fitted or top-dose-only effect, or another doubt; inactive = no such curve, though single readings can be large; an effect the other way counts as inactive or inconclusive.

SMILES | a7 integrin act | uPA surface inh | 12-LOX inh | IL2 activator | Nrf2 activator
COCCN1CCCCCC(O)c2cc(C(=O)NCc3cc(F)cc(F)c3)ccc21 (configuration not stated) | / | / | -7% | / | /
N#C/C(=C\c1ccco1)Sc1nc2ccccc2s1 | -49% | -6% | ? | -3 | 11µM*
COCCn1cnnc1SCc1nc2cc(Cl)ccc2n1Cc1ccccc1 | / | / | 47% | / | /
O=C(/C=C/c1ccccc1)C1=C(O)C(=O)N(CCO)C1c1cccc([N+](=O)[O-])c1 (configuration not stated) | -8% | 1% | 22µM* | 3 | 2%
COc1ccc(N=c2ssnc2Cl)cc1 | -15% | -6% | / | 1 | 3%
CN(C)c1ccc(CN2CCCCCC2)cc1 | 1% | / | -1% | -2 | 0%
COc1ccc(S(=O)(=O)N2CCOCC2)cc1NC(=O)COc1ccc(C)cc1 | ? | 8% | 8% | -2 | 0%
Cc1cc(C)n(-c2nnc(C)n2/N=C/c2ccco2)n1 | -23% | -2% | 0% | 1 | 0%
CCCSc1ccccc1C(=O)Nc1cccc(C)c1C | / | / | 25µM* | / | /
CS(=O)(=O)c1ccc(OCC2(CNC3CCC3)C[C@@H](O)[C@@H](O)C2)cc1 (some centres not stated) | / | / | 22%[176 µM] | / | /
N#Cc1c(-c2ccccc2)nc(SCC(=O)Nc2ccccc2)[nH]c1=O | 22% | 4% | -29% | 0 | 0%
CCOc1ccc(C(Nc2cccnc2)c2cc(Cl)c3cccnc3c2O)cc1 (configuration not stated) | -65% | -3% | 10µM* | 0 | 23%
CC(=O)Nc1nc(C)c(-c2csc(Nc3cccc(C(C)=O)c3)n2)s1 | -72% | 11µM* | 0% | 0 | -1%
COc1cccc(F)c1-c1ccc(COc2ccc3c(cnn3CCC(=O)O)c2)cc1 | / | / | 22µM* | / | /
Clc1ccc(CN2CC[C@H](c3nc4cc(Cl)ccc4o3)C2)cc1 | / | / | 22µM* | / | /
O=C(NCC1OCCc2ccccc21)c1ccco1 (configuration not stated) | 3% | 3% | ? | 0 | 11µM*
CC(C)(C(=O)O)c1ccc(Cl)c(Cl)c1 | / | / | -1% | / | /
CC(=O)Nc1ccc(NC(=S)NC(=O)c2ccc(Cl)cc2)cc1 | / | / | 5.6µM* | / | /
CC1=CC(=O)C=CC1=Nc1ccc(N(C)C)cc1 | / | / | 7.9µM* | -1 | -5%
COc1cccc(CCC(=O)NC2CCN(C(=O)c3cc4c(=O)[nH]c(C)cn4n3)CC2)c1 | / | / | 8% | / | /
Cc1oc2c(cc(NS(=O)(=O)c3ccc(Cl)cc3)c3ccccc32)c1C(=O)O | 9% | 0% | 40µM* | -1 | 1%
O=C1NCc2ccccc2CC12CCCN(Cc1ccccc1OC(F)(F)F)C2 (configuration not stated) | / | / | 10%[6.33 µM] | / | /
CC(C)Oc1ccccc1/C=N/Nc1ccccc1[N+](=O)[O-] | 1% | 6% | -7% | 0 | 10µM*
Cc1nnc(N2C(=O)C(O)=C(C(=O)c3ccco3)C2c2ccc(C(C)C)cc2)s1 (configuration not stated) | 0% | -2% | 45µM* | 1 | 0%
O=C(Cn1nc2n(c1=O)CCCC2)Nc1ccc2c(c1)OCO2 | / | / | 5% | / | /
Fc1cccc(Cl)c1/C=C/c1cnc2ccccc2n1 | -22% | -7% | ? | 0 | 3.5µM*

Screening data (PubChem BioAssay)
